# PubChem BioAssay
# Values joined by “and” are separate entries in the source; they are usually repeats but may differ in a detail not shown here. Identical values can stand only once. Inconclusive results are not listed. Active and inactive are the calls of the source.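 How the source made its calls, unless noted: active means normalized viability below 100% at a tested concentration; inactive means the rest.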
# What was measured:
# [1] = viability loss in pontine glioma line – cell-based, SU-DIPG-XVII, MIPE5.0, CellTiter-Glo, qHTS, dose response (AID 1347060; cut-off not given, nearly all actives have AC50 up to about 26 µM;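 on AC50: cells exposed to compound for 48 hours before viability readout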); details: CellTiter-Glo ATP luminescence
# [2] = viability loss in pontine glioma line – cell-based, SU-DIPG-XIII, MIPE4.0, CellTiter-Glo, qHTS, dose response (AID 1347061; cut-off not given, nearly all actives have AC50 up to about 37 µM;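 further: cells exposed to compound for 48 hours before readout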); details: CellTiter-Glo ATP luminescence
# [3] = viability loss in pontine glioma line – cell-based, JHH-DIPG-1, MIPE4.0, CellTiter-Glo, qHTS, dose response (AID 1347062; cut-off not given, nearly all actives have AC50 up to about 27 µM;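 on AC50: cells exposed to compound for two days before readout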); details: JHH-DIPG-1 viability, CellTiter-Glo ATP luminescence
# [4] = viability loss in pontine glioma line – cell-based, SU-DIPG-IV, MIPE4.0, CellTiter-Glo, qHTS, dose response (AID 1347063; cut-off not given, nearly all actives have AC50 up to about 30 µM;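 further: compound exposure lasted 48 hours before the viability readout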); details: CellTiter-Glo ATP luminescence
# [5] = viability loss in pontine glioma line – cell-based, SU-DIPG-XIII, MIPE5.0, CellTiter-Glo, qHTS, dose response (AID 1347064; cut-off not given, nearly all actives have AC50 up to about 23 µM;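 on AC50: cells exposed to compound for 48 hours before the viability read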); details: CellTiter-Glo ATP luminescence
# [6] = viability loss in pontine glioma line – cell-based, SU-DIPG-XXV, MIPE5.0, CellTiter-Glo, qHTS, dose response (AID 1347065; cut-off not given, nearly all actives have AC50 up to about 26 µM;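 further: cells exposed to compound for 48 hours before ATP readout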); details: CellTiter-Glo ATP luminescence
# [7] = growth inhibition of DIPG cells – cell-based, MIPE4.0 library, CellTiter-Glo luminescence, qHTS (AID 1347066; cut-off not given, nearly all actives have AC50 up to about 30 µM;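 further: cells exposed to compound for 48 hours before readout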); details: SU-DIPG-VI viability, CellTiter-Glo ATP luminescence
# [8] = JHH-DIPG-1 glioma cell viability, MIPE5.0 library, CellTiter-Glo luminescence, qHTS (AID 1347067; cut-off not given, nearly all actives have AC50 up to about 26 µM;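 further: cells exposed to compound for 48 hours before readout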); details: JHH-DIPG-1 glioma viability, CellTiter-Glo ATP luminescence
# [9] = growth inhibition of DIPG cells – cell-based, MIPE5.0 library, qHTS (AID 1347068; cut-off not given, nearly all actives have IC50 up to about 30 µM); details: SU-DIPG-XXV viability
# [10] = growth inhibition, single agent or in combination, cell-based, chromothripsis tumors, cisplatin or BGB combos (AID 1671449; in the data active means inhibition above about 80%;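 further: cells exposed for 96 hours; 0% = vehicle DMSO and 100% = killing by high DMSO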); details: LFS_MB_P medulloblastoma cells
# [11] = growth inhibition, single agent and combos, cell-based, chromothripsis tumors, cisplatin or BGB combos (AID 1671450; in the data active means inhibition above about 80%;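 further: cells exposed to compound for four days; 0% = vehicle DMSO and 100% = cell killing by high DMSO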); details: HDN33 neuroblastoma cells, stronger effect = higher value
# [12] = growth inhibition, single agents and combos, ICB984, cell-based, cisplatin or BGB combos, synergistic combos for chromothripsis tumors (AID 1671451; call rule not given here;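 further: cells exposed for 96 hours before readout; 0% = vehicle DMSO and 100% = killing by high DMSO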); details: ICB984 medulloblastoma cells, drug combinations, stronger effect = higher value
# [13] = growth inhibition, single agents and combos, HTB85, cell-based, BGB or cisplatin IC20 combos, synergistic combos for chromothripsis tumors (AID 1671453; in the data active means inhibition above about 80%;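 further: cells exposed for 96 hours before readout; 0% = vehicle DMSO and 100% = high DMSO killing control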); details: HTB85 osteosarcoma cells, drug combinations, stronger effect = higher value
# [14] = growth inhibition, MDA-MB-436, cell-based, BGB or cisplatin combos, synergistic combos for chromothripsis tumors (AID 1671458; call rule not given here;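 further: cells exposed for 96 hours; 0% = vehicle DMSO and 100% = killing by high DMSO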); details: MDA-MB-436 breast carcinoma growth inhibition, drug combinations, stronger effect = higher value
# [15] = BT084 cell growth, single and combined drugs, ICGC_MB145, cisplatin and BGB IC40 combos (AID 1671461; in the data active means inhibition above about 80%;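 further: cells exposed to drugs for 96 hours; 0% = vehicle DMSO and 100% = high DMSO full killing control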); details: BT084 medulloblastoma cells, drug combinations, stronger effect = higher value
# [16] = RCMB18 cell growth, single agent and combined, cisplatin and BGB IC40 combos (AID 1671462; in the data active means inhibition above about 80%;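 further: cells exposed to compound for four days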); details: RCMB18 medulloblastoma cells, stronger effect = higher value
# [17] = compounds altering HSF1 focus formation in cells – imaging, Selleck Cancer Library (AID 1347162; in the data active means plate-normalised HSF1 focus index below about 0.46); details: human cells, HSF1 nuclear foci imaging, at 10 µM; SSMD: measured here: HSF1 foci SSMD mean; cell count: measured here: cell number; plate-normalised HSF1 focus index: stronger effect = lower value
# [18] = viability loss with induced miR-34 in A549 – imaging, A549 dox-inducible miR-34, nuclei and caspase counts, primary screen (AID 1347080;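 active means compounds whose cell count with miR-34 switched on is under 0.7 times the count with it off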); details: A549 miR-34 inducible, Hoechst nuclei count, 48 h
# [19] = MELAS cybrid and Rieske KO viability enhancers – cell-based, MELAS cybrids, Rieske KO mouse fibroblasts, CellTiter-Glo, primary screen (AID 1508586;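 active means mean z-score across replicates of 1.96 or higher in either the MELAS or the Rieske mutant cell line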;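 further: z relative to plate mean and SD of compound and empty wells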); details: low glucose
# [20] = drug combination growth inhibition, ovarian cancer – cell-based, oncology-focused library, rucaparib conditional, profiling panel (AID 1508598); details: patient-derived ovarian cancer cells, CellTiter-Glo viability, 144 h, stronger effect = lower value
compound,measurement,setting,value
O=C(/C=C/c1ccc(CN(CCO)CCc2c[nH]c3ccccc23)cc1)NO,AC50,[1],525 nM (active)
same,AC50,[2],1180 nM (active)
same,AC50,[3],235 nM (active)
same,AC50,[4],935 nM (active)
same,AC50,[5],332 nM (active)
same,AC50,[6],295 nM (active)
same,AC50,[7],235 nM (active)
same,AC50,[8],417 nM (active)
same,outcome,[9],inactive
same,inhibition,"[10]; at 0.5 µM, stronger effect = higher value",-16.3% (inactive)
same,inhibition,"[10]; measured here: combination with BGB IC20, at 0.005 µM",-29.5%
same,inhibition,"[10]; measured here: combination with BGB IC40, at 0.005 µM",-69.2%
same,inhibition,"[10]; measured here: combination with BGB IC40, at 0.05 µM",-42.5%
same,inhibition,"[10]; measured here: combination with cisplatin, at 0.5 µM, stronger effect = higher value",-26.1%
same,inhibition,"[10]; measured here: combination with cisplatin, at 5 µM, stronger effect = higher value",114%
same,inhibition,"[11]; BGB combo, at 5 µM",99.9%
same,inhibition,[11]; at 0.5 µM,99.3% (active)
same,inhibition,"[11]; cisplatin combo, at 5 µM",99.9%
same,inhibition,"[11]; measured here: with BGB IC20 combination, at 0.5 µM",98.5%
same,inhibition,"[11]; measured here: with cisplatin IC20 combination, at 0.5 µM",99.7%
same,inhibition,"[11]; single agent, at 5 µM",99.9%
same,inhibition,"[12]; BGB IC20 combo, at 0.005 µM",71.4%
same,inhibition,"[12]; BGB IC40 combo, at 0.005 µM",89.6%
same,inhibition,"[12]; BGB IC40 combo, at 0.05 µM",100%
same,inhibition,[12]; at 0.5 µM,-29.4% (inactive)
same,inhibition,"[12]; cisplatin combo, at 0.05 µM",101%
same,inhibition,"[12]; cisplatin combo, at 0.5 µM",-36.3%
same,inhibition,"[12]; cisplatin combo, at 5 µM",-4.27%
same,inhibition,"[12]; measured here: 5 uM single agent, at 5 µM",13.8%
same,inhibition,[13]; at 0.5 µM,99.3% (active)
same,inhibition,"[13]; measured here: with BGB IC20, at 0.5 µM",98.7%
same,inhibition,"[13]; measured here: with BGB IC20, at 5 µM",99.9%
same,inhibition,"[13]; measured here: with cisplatin IC20, at 0.5 µM",99.9%
same,inhibition,"[13]; measured here: with cisplatin IC20, at 5 µM",99.9%
same,inhibition,"[13]; single agent, at 5 µM",99.9%
same,inhibition,[14]; at 0.5 µM,63.3% (inactive)
same,inhibition,"[14]; measured here: BGB combination, at 0.5 µM",55.8%
same,inhibition,"[14]; measured here: BGB combination, at 5 µM",59.7%
same,inhibition,"[14]; measured here: cisplatin combination, at 0.5 µM",60.4%
same,inhibition,"[14]; measured here: cisplatin combination, at 5 µM",75.3%
same,inhibition,[15]; at 0.5 µM,98.5% (active)
same,inhibition,"[15]; cisplatin combination, at 0.5 µM",101%
same,inhibition,"[15]; cisplatin combination, at 5 µM",104%
same,inhibition,"[15]; measured here: BGB IC40 combination 0.05 uM, at 0.05 µM",38.4%
same,inhibition,"[15]; single agent, at 5 µM",108%
same,inhibition,[16]; at 0.5 µM,82% (active)
same,inhibition,"[16]; cisplatin combo, at 5 µM",98.9%
same,inhibition,"[16]; measured here: BGB IC40 combination, at 0.05 µM",6.39%
same,inhibition,"[16]; measured here: combination with cisplatin, at 0.5 µM",90.4%
same,inhibition,"[16]; single agent, at 5 µM",96.9%
C[C@@H]1CCN(C(=O)CC#N)C[C@@H]1N(C)c1ncnc2[nH]ccc12,outcome,[1],inactive
same,outcome,[2],inactive
same,outcome,[3],inactive
same,outcome,[4],inactive
same,outcome,[5],inactive
same,outcome,[6],inactive
same,outcome,[7],inactive
same,outcome,[8],inactive
same,SSMD,[17],3.28
same,cell count,[17],7280
same,plate-normalised HSF1 focus index,[17],1.17 (inactive)
CCCCCCCCc1ccc(CCC(N)(CO)CO)cc1,AC50,[1],10500 nM (active)
same,AC50,[2],23500 nM (active)
same,AC50,[3],9350 nM (active)
same,AC50,[4],3720 nM (active)
same,AC50,[5],18600 nM (active)
same,AC50,[6],10500 nM (active)
same,AC50,[7],23500 nM (active)
same,AC50,[8],10500 nM (active)
same,fold change,"[18]; stronger effect = lower value, cell number ratio, induced over uninduced",0.951 (inactive) and 0.892 (inactive)
same,fold change,[18]; measured here: relative caspase fold change +Dox/-Dox,0.756 and 0.682
same,cell count,"[18]; measured here: total cells with miR-34 induction, stronger effect = lower value",5440 and 7580
same,cell count,[18]; measured here: total cells without miR-34 induction,5720 and 8490
same,SSMD,[17],-8.05
same,cell count,[17],3980
same,plate-normalised HSF1 focus index,[17],0.589 (inactive)
same,z-score,"[19]; MELAS cybrid survival, CellTiter-Glo 48 h, stronger effect = higher value",-0.312 (inactive)
same,z-score,"[19]; Rieske KO mouse fibroblast survival, CellTiter-Glo 72 h",-0.433
same,viability,"[20]; at 0.000305 µM, OCI-C5x cells, with rucaparib 10 µM, 100% = cells with rucaparib alone",106% (inactive)
same,viability,"[20]; at 0.000305 µM, OCI-C5x cells, without rucaparib",117% (inactive)
same,viability,"[20]; at 0.000305 µM, OCI-P5x cells, with rucaparib 20 µM, 100% = cells with rucaparib alone",107% (inactive)
same,viability,"[20]; at 0.000305 µM, OCI-P5x cells, without rucaparib",111% (inactive)
same,viability,"[20]; at 0.00122 µM, OCI-C5x cells, with rucaparib 10 µM, 100% = cells with rucaparib alone",110% (inactive)
same,viability,"[20]; at 0.00122 µM, OCI-C5x cells, without rucaparib",112% (inactive)
same,viability,"[20]; at 0.00122 µM, OCI-P5x cells, with rucaparib 20 µM, 100% = cells with rucaparib alone",89.4% (active)
same,viability,"[20]; at 0.00122 µM, OCI-P5x cells, without rucaparib",98% (active)
same,viability,"[20]; at 0.00488 µM, OCI-C5x cells, with rucaparib 10 µM, 100% = cells with rucaparib alone",101% (inactive)
same,viability,"[20]; at 0.00488 µM, OCI-C5x cells, without rucaparib",122% (inactive)
same,viability,"[20]; at 0.00488 µM, OCI-P5x cells, with rucaparib 20 µM, 100% = cells with rucaparib alone",93.5% (active)
same,viability,"[20]; at 0.00488 µM, OCI-P5x cells, without rucaparib",103% (inactive)
same,viability,"[20]; at 0.0195 µM, OCI-C5x cells, with rucaparib 10 µM, 100% = cells with rucaparib alone",111% (inactive)
same,viability,"[20]; at 0.0195 µM, OCI-C5x cells, without rucaparib",120% (inactive)
same,viability,"[20]; at 0.0195 µM, OCI-P5x cells, with rucaparib 20 µM, 100% = cells with rucaparib alone",92.4% (active)
same,viability,"[20]; at 0.0195 µM, OCI-P5x cells, without rucaparib",106% (inactive)
same,viability,"[20]; at 0.0781 µM, OCI-C5x cells, with rucaparib 10 µM, 100% = cells with rucaparib alone",102% (inactive)
same,viability,"[20]; at 0.0781 µM, OCI-C5x cells, without rucaparib",106% (inactive)
same,viability,"[20]; at 0.0781 µM, OCI-P5x cells, with rucaparib 20 µM, 100% = cells with rucaparib alone",88.8% (active)
same,viability,"[20]; at 0.0781 µM, OCI-P5x cells, without rucaparib",53.5% (active)
same,viability,"[20]; at 0.313 µM, OCI-C5x cells, with rucaparib 10 µM, 100% = cells with rucaparib alone",112% (inactive)
same,viability,"[20]; at 0.313 µM, OCI-C5x cells, without rucaparib",108% (inactive)
same,viability,"[20]; at 0.313 µM, OCI-P5x cells, with rucaparib 20 µM, 100% = cells with rucaparib alone",108% (inactive)
same,viability,"[20]; at 0.313 µM, OCI-P5x cells, without rucaparib",113% (inactive)
same,viability,"[20]; at 1.25 µM, OCI-C5x cells, with rucaparib 10 µM, 100% = cells with rucaparib alone",103% (inactive)
same,viability,"[20]; at 1.25 µM, OCI-C5x cells, without rucaparib",121% (inactive)
same,viability,"[20]; at 1.25 µM, OCI-P5x cells, with rucaparib 20 µM, 100% = cells with rucaparib alone",64% (active)
same,viability,"[20]; at 1.25 µM, OCI-P5x cells, without rucaparib",50.7% (active)
same,viability,"[20]; at 5 µM, OCI-C5x cells, with rucaparib 10 µM, 100% = cells with rucaparib alone",90.1% (active)
same,viability,"[20]; at 5 µM, OCI-C5x cells, without rucaparib",129% (inactive)
same,viability,"[20]; at 5 µM, OCI-P5x cells, with rucaparib 20 µM, 100% = cells with rucaparib alone",26% (active)
same,viability,"[20]; at 5 µM, OCI-P5x cells, without rucaparib",0.383% (active)
